Data taken from PubChem BioAssay (NCATS).
Records with an inconclusive call do not appear. Entries that show only a call come without a potency. Calls of active or inactive are those of the source. The call rests on the fitted dose curve; in most records, active means well fitted curve in the direction sought with a large enough effect; inconclusive means small, poorly fitted or top-dose-only effect, or another doubt; inactive means no such curve, though single readings can be large; an effect the other way counts as inactive or inconclusive.

Legend:
[1] = qHTS assay for measurement of the activity of small molecule inhibitors on Zika virus induced Caspase-3 activity in human iPSC derived neural progenitor cells (hNPCs) (AID 1224857); further: nearly all actives have a fitted effect of over 65% in size
In short: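 After overnight (16–20 h) culture at 350 cells/well, hNPCs get compound, then ZIKV 2 FFU/cell one hour later. Six hours on, Caspase-Glo 3/7 is added and luminescence measured.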

[2] = qHTS assay for measurement of the activity of small molecule inhibitors on Zika virus induced Caspase-3 activity in human astrocytoma cells (AID 1224859)
In short: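 Inhibition of Zika-induced caspase-3/7 activity: SNB-19 cells, 1 h compound pretreatment, ZIKV 2 FFU/cell for 6 h at 37 C, Caspase-Glo luminescence read-out.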

[3] = qHTS assay to identify small molecule inhibitors of chordoma cells - UCH-1 (AID 1259355); further: nearly all actives have a fitted effect of over 55% in size; further: potency means the concentration at half of the fitted maximal effect; series mostly up to about 46 µM
In short: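 800 cells/well, overnight attach; compounds pinned at 15 concs, then auranofin/camptothecin/doxorubicin/rubitecan/topotecan combo added; 48hr 37 C, 5% CO2; CellTiter-Glo, 30min RT, luminescence.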

[4] = qHTS assay to identify small molecule inhibitors of chordoma cells - UCH-2 (AID 1259356); further: potency means the concentration at half of the fitted maximal effect

Compound	Potency [1]	Potency [2]	Potency [3]	Potency [4]
CCCCOC(=O)c1ccccc1C(=O)OCc1ccccc1	inactive	inactive	–	–
O=C(Cc1ccc(Cl)c(Cl)c1)N1CCCCC1CN1CCCC1 (stereo not given)	inactive	inactive	–	–
C[C@]12CCC3C(CC[C@H]4C[C@H](O)CC[C@]34C)C1CC[C@@H]2C(=O)CO (stereo not given in full)	inactive	inactive	–	–
COc1ccc(C(c2ccc(OC)cc2)C(Cl)(Cl)Cl)cc1	inactive	inactive	–	–
Clc1cnc(Oc2ccc(Oc3ncc(Cl)cc3Cl)cc2)c(Cl)c1	inactive	inactive	–	–
NC1CCc2cc(O)c(O)cc2C1 (stereo not given)	inactive	inactive	–	–
CC(C)NCC(O)c1ccc([N+](=O)[O-])cc1 (stereo not given)	inactive	inactive	–	–
C[N+]1(C)C2CCC1CC(OC(=O)C(CO)c1ccccc1)C2 (stereo not given)	inactive	inactive	–	–
C/C=C(/C)C(=O)O[C@H]1C(C)=C2[C@H]([C@@H]1OC(=O)CCCCCCC)[C@@](C)(OC(C)=O)C[C@H](OC(=O)CCC)[C@@]1(O)[C@H]2OC(=O)[C@@]1(C)O	inactive	inactive	–	–
CS(=O)(=O)c1ccc(C(=O)C2C(=O)CCCC2=O)c([N+](=O)[O-])c1	inactive	inactive	–	–
C[C@@H](N)Cc1cnc[nH]1	inactive	inactive	–	–
CCCN(CCC)[C@@H]1CCc2ccc(O)cc2C1	inactive	inactive	–	–
CCOCCOC(C)=O	inactive	inactive	–	–
C[C@@H]1O[C@H](C[N+](C)(C)C)C[C@H]1O	inactive	inactive	–	–
O=S(=O)(O)C(F)(F)C(F)(F)C(F)(F)C(F)(F)F	inactive	inactive	–	–
COCCOCCO	inactive	inactive	–	–
Cn1cnc(CCN)c1	inactive	inactive	–	–
O=S(=O)(c1ccc(Cl)cc1)c1ccc(Cl)cc1	inactive	inactive	–	–
CC(C)(C)C(O)C(Oc1ccc(Cl)cc1)n1cncn1 (stereo not given)	inactive	inactive	–	–
NCCc1c[nH]c2ccccc12	inactive	inactive	–	–
COc1cc(C(O)CN)ccc1O (stereo not given)	inactive	inactive	–	–

Compound	Potency [1]	Potency [2]	Potency [3]	Potency [4]
C#CCOC(=O)C1=CCCN(C)C1	inactive	inactive	–	–
ClC1=C(Cl)[C@]2(Cl)[C@@H]3[C@@H]4C[C@@H]([C@H]5O[C@@H]45)[C@@H]3[C@@]1(Cl)C2(Cl)Cl	inactive	inactive	–	–
CC(=O)NCCc1c[nH]c2ccccc12	inactive	inactive	–	–
CC1=C(C(=O)O)N2C(=O)[C@@H](N)[C@H]2SC1	inactive	inactive	–	–
Nc1ccc(Sc2ccc(N)cc2)cc1	inactive	inactive	–	–
NC(=O)CN1CC(O)CC1=O (stereo not given)	inactive	inactive	inactive	inactive
CCCCc1ccc(C(=O)O)nc1	inactive	inactive	inactive	inactive
Cc1cc(O)ccc1Cl	inactive	–	inactive	inactive
C1CCC(NC2CCCCC2)CC1	inactive	inactive	–	inactive
NC(N)=NOCCC(N)C(=O)O (stereo not given)	–	inactive	–	–
CC(Cc1ccc(O)cc1)NCC(O)c1cc(O)cc(O)c1 (stereo not given)	inactive	inactive	inactive	inactive
CNCCc1ccc(O)c(O)c1	–	inactive	–	–
S=C(NC1CCCCC1)N1CCC(c2cnc[nH]2)CC1	–	inactive	–	–
c1ccc(C2(c3ccccc3)CC2C2=NCCN2)cc1 (stereo not given)	inactive	inactive	inactive	inactive
CC(C)NC(C)Cc1ccc(I)cc1 (stereo not given)	inactive	inactive	inactive	inactive
CC1(C)CC/C(=C/c2ccc(Cl)cc2)C1(O)Cn1cncn1 (stereo not given)	–	inactive	–	–
O=C1C(I)=CC(=C(c2cc(I)c(O)c(I)c2)c2ccccc2C(=O)O)C=C1I	–	inactive	inactive	inactive
O=[N+]([O-])c1ccc([As](=O)(O)O)cc1	inactive	inactive	inactive	inactive
O=[N+]([O-])c1c(Cl)c(Cl)cc(Cl)c1Cl	–	inactive	–	–
CCCN(CCC)C1CCc2ccc(O)cc2C1 (stereo not given)	–	inactive	–	–
COC(=O)c1cncn1C(C)c1ccccc1 (stereo not given)	inactive	–	inactive	inactive

Compound	Potency [1]	Potency [2]	Potency [3]	Potency [4]
CNCCc1c[nH]c2ccc(O)cc12	–	inactive	–	–
O=C(O)C(Cl)Cl	–	inactive	inactive	inactive
O=C(O)CCCOc1ccc(Cl)cc1Cl	–	inactive	–	–
O=C(O)COc1ccccc1	inactive	–	inactive	inactive
CCCN1CCC[C@H](c2cccc(O)c2)C1	inactive	inactive	inactive	inactive
CCCCCCCCCCCCCCCC[N+](C)(C)C	inactive	inactive	–	inactive
CC(=O)[O][Hg][c]1ccccc1	inactive	–	7.08 µM (active)	2.59 µM (active)
Cc1ccc(Cl)c(O)c1	inactive	inactive	inactive	inactive
O=[N+]([O-])c1c2ccccc2cc2ccccc12	–	inactive	–	–
S=C(SSC(=S)N1CCCCC1)N1CCCCC1	–	inactive	–	–
CN[C@@H]1C[C@@H](c2ccc(Cl)c(Cl)c2)c2ccccc21	inactive	inactive	inactive	inactive
C[N+](C)(C)CC(=O)O	–	–	inactive	inactive
COC(C)(C)CCCC(C)C/C=C/C(C)=C/C(=O)OC(C)C (stereo not given)	inactive	inactive	inactive	inactive
C[C@]12N[C@H](Cc3ccccc31)c1ccccc12	–	inactive	inactive	inactive
CC[N+]1(CCOC(=O)C(O)(c2ccccc2)c2ccccc2)CCCCC1	–	–	inactive	inactive
COc1nn(CSP(=S)(OC)OC)c(=O)s1	–	inactive	–	–
O=[N+]([O-])/N=C1\NCCN1Cc1ccc(Cl)nc1	–	inactive	–	inactive
CN[C@@H](C)[C@H](O)c1ccccc1	inactive	inactive	inactive	inactive
C=CC(=O)NCNC(=O)C=C	–	inactive	–	–
CCCCCCCCCC(CC)c1ccc(S(=O)(=O)O)cc1 (stereo not given)	–	inactive	inactive	inactive
CCC1(CCC(C)C)C(=O)NC(=O)NC1=O	–	inactive	–	–
